High-throughput results (PubChem)
Hits are enriched below; roughly 10% of the tested compounds scored in any of these assays.
HPGD block: qHTS Assay for Inhibitors of HPGD (15-Hydroxyprostaglandin Dehydrogenase); purified HPGD, NADH fluorescence kinetic, PGE2 substrate; AID 894, 2007; Potency, µM, usual class: inhibitors; actives 4.3% (n = 150,000); 15-hydroxyprostaglandin dehydrogenase [NAD(+)] (Homo sapiens), P15428
Target sequence (P15428 whole entry, looked up): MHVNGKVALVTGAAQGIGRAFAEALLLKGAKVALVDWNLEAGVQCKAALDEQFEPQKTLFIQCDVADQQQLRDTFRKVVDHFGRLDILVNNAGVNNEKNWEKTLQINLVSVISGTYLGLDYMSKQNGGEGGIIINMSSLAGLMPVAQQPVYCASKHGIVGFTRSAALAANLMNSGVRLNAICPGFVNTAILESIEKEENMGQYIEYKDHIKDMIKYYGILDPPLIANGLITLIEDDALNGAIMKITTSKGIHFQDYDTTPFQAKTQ
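20 nM HPGD preincubated 15 min at room temperature with compound in 50 mM Tris-HCl pH 8, 0.01% Tween 20. Started with 1 mM NAD+ and 30 uM prostaglandin E2; NADH fluorescence (360/450 nm) read 5 times over 30-s intervals, last minus first.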
ALDH1A1 block: qHTS Assay for Inhibitors of Aldehyde Dehydrogenase 1 (ALDH1A1) | actives 7.3% (n = 220,000) | Potency, µM (titrated, usually from 75.3 µM), hits mostly inhibitors | Purified ALDH1A1, NADH fluorescence, propionaldehyde substrate | Aldehyde dehydrogenase 1A1 (Homo sapiens), P00352
Lamin A splicing: qHTS Assay for Modulators of Lamin A Splicing. actives 0.01% (n = 200,000). HeLa LMNA splicing GFP/RFP minigene ratio, 48 h. Potency, µM (series often up to 46.1 µM), hits mostly inhibitors; active = well fitted inhibition curve with a large enough effect in the signal ratio, with a control signal flat, not every such curve was filed as active; inconclusive = small, poorly fitted or top-dose-only effect, or effect the other way, or a change in a side signal; the % refers to the signal ratio
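Read-out is the ratio of GFP to DsRed2 object intensity, acquired by 488 nm laser-scanning cytometry on HeLa lamin A-EGFP minigene reporter cells. Compound incubation 48 hrs at 37 °C in Opti-MEM with 2% FBS; DMSO 0.5% final.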
IMPase inh: qHTS Assay for Identifying the Cell-Membrane Permeable IMPase Inhibitors; Inositol monophosphatase 1 (Rattus norvegicus), P97697; CHO-M1 cells, IP1 accumulation, HTRF TR-FRET ratio; inhibition (IP1 accumulation), % at 46.1 µM; 120,000 tested, under 10 active; AID 901, 2007; active = well fitted curve in the direction sought with a large enough effect in the signal ratio, not every such curve was filed as active; inconclusive = small, poorly fitted or top-dose-only effect, or a change in a side signal; inactive = no such curve, though single readings can be large or run the other way; the % refers to the signal ratio;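 note: cells stimulated with carbachol in lithium chloride buffer; higher means more IMPase inhibition seen as more IP1 and lower FRET ratio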
Target sequence (P97697 whole entry, looked up): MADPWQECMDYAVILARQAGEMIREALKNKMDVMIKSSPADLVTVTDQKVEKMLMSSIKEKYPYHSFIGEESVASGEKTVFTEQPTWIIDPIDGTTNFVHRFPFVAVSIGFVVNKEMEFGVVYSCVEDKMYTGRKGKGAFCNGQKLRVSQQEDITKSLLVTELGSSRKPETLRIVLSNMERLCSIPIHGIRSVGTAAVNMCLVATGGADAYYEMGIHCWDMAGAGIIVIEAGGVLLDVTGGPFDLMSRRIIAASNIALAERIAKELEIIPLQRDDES
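Cellular IMPase inhibition is scored as a rise in cytosolic IP1, detected by competitive TR-FRET between d2-labelled IP1 and a europium anti-IP1 antibody. M1-expressing CHO cells were stimulated with carbachol for 30 min at 37C, with lithium (50 mM LiCl) present in the buffer.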
PNC assembly inh: High Content Assay for Compounds that inhibit the Assembly of the Perinucleolar Compartment. activity change (PNC), negative = inhibition, % at 10 µM. AID 2417, 2010. PC3M PTB-GFP, PNC prevalence imaging, 16 h; active compounds read low. actives 3.1% (n = 140,000);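 active = readout at or below -70, meaning at least 70% loss of cells showing the perinucleolar compartment, a nuclear body marking cancer cells; inconclusive = readout between -30 and a set limit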
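PC3M cells stably expressing PTB-GFP, 750–1000 cells/well, treated 16 h at 37 °C with compound (23 nl of library stock), in duplicate. After paraformaldehyde fixation and Hoechst stain, imaged at 20x; PNC prevalence scored by image analysis.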
Luc counter: Counterscreen for Luciferase (Kinase-Glo TM) Inhibition. Luciferin 4-monooxygenase (Photuris pensylvanica), Q27757. Potency, µM (series often up to 38.3 µM), hits mostly inhibitors. Kinase-Glo luciferase, ATP luminescence, 8 min. AID 1379, 2008. actives 0.28% (n = 200,000); active = well fitted inhibition curve with a large enough effect; inconclusive = small, poorly fitted or top-dose-only effect; note: nearly all actives have a fitted effect of over 60% in size
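Light output from Kinase-Glo luciferase with luciferin and 10 uM ATP in 50 mM imidazole pH 7.2, KCl, MgCl2, Tween 20, BSA; compound pin-delivered, 8-min ambient incubation, then luminescence read.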
Numbers stand for hits; i = inactive; ? = inconclusive; nt = not tested or not shown; [ ] = dose if it differs, or a comment. Unless noted, calls come from the whole dose curve; as a rule, active = well fitted inhibition curve with a large enough effect (not every such curve was filed as active); inconclusive = small, poorly fitted or top-dose-only effect, or another doubt; inactive = no such curve, though single readings can be large or run the other way.

SMILES	HPGD block	ALDH1A1 block	Lamin A splicing	IMPase inh	PNC assembly inh	Luc counter
COC(=O)c1sc2cccc(F)c2c1S(=O)(=O)NCc1ccc(Cl)cc1	nt	nt	i	nt	nt	nt
CCCCCCCCCCCCCCC(C(=O)O)C(O)(CC(=O)OC)C(=O)O (centres undefined)	16µM	i	i	nt	nt	i
Cc1ccc(/C=c2/sc3nnc(-c4ccccc4Cl)n3c2=O)o1	i	?	i	i	?	i
CC(C)[C@H]1C(=O)C(C(N)=O)=C(O)[C@]2(O)C(=O)C3=C(O)c4c(O)ccc(N(C)C)c4C[C@H]3C[C@@H]12	nt	nt	nt	i	nt	nt
CC(C)(C)NC(=O)C(c1ccncc1)N(C(=O)Cn1nnc(-c2ccc(F)cc2)n1)c1ccccc1 (centres undefined)	nt	3.16µM	nt	nt	nt	i
N#C/C(=C(/O)c1ccc([N+](=O)[O-])cc1)c1nnc2n1CCCCC2	nt	?	i	nt	nt	i
Cn1cccc1CC(=O)N/N=C\c1c2ccccc2cc2ccccc12	i	i	i	i	i	i
Cc1nn(-c2nc3ccccc3[nH]2)c(N)c1-c1ccc(Cl)cc1	i	i	i	i	?	i
O=C(CSc1ccc(-c2ccccn2)nn1)N1CCc2ccccc21	nt	18µM	?	nt	nt	i
O=C(CCN1CCC(c2ccccc2)C1)c1cccs1 (centres undefined)	i	0.13µM	?	i	i	i
COc1ccc(N2CCN(C(=O)CCCOc3cc(=O)n(C)c4ccccc34)CC2)cc1	i	i	i	i	i	i
COc1cc(CC(=O)Nc2ccccc2N2CCOCC2)cc(OC)c1OC	nt	i	?	nt	nt	i
COc1ccc(CCN(C)CC(O)c2ccccc2)cc1OC (centres undefined)	nt	17.8µM	i	nt	nt	i
CC(NC(=O)/C(C#N)=C/c1cn[nH]c1-c1ccccc1)c1ccccc1 (centres undefined)	14µM	7.9µM	i	i	i	i
CCc1cccc2c1NC(=O)C21N2CCCC2C(C(=O)c2ccc3ccccc3c2)C12C(=O)Nc1ccccc12 (centres undefined)	i	20µM	i	i	i	i
CC1=C(C(=O)N2CCOCC2)C(c2ccc(C)cc2)NC(=S)N1 (centres undefined)	nt	17.8µM	i	i	i	nt
O=C(c1ccc(Br)s1)N1CCCC1	14µM	i	i	i	?	i
Cc1cc(C)n(-c2nc(C)c(C)c(=O)n2CC(=O)Nc2ccc([N+](=O)[O-])cc2)n1	nt	nt	i	nt	nt	nt
COc1ccccc1NC(=O)Cn1c(=O)n2nc(C)nc2c2ccccc21	i	20µM	i	i	?	i
CCc1cc[n+](-c2nc3ccccc3nc2[N-]S(=O)(=O)c2ccc(Br)s2)cc1	i	0.95µM	?	nt	?	i
O=C(NC(=S)N(Cc1ccccc1)c1ccccn1)C1CCCCC1	?	?	i	nt	-102.6	i
CN(C)CCCCNC(=O)c1ccc(-n2c(=O)c(=O)[nH]c3ccccc32)cc1	i	i	nt	nt	nt	i
CCOC(=O)c1c2c(n3ccccc13)C(=O)c1ccccc1C2=O	i	?	nt	nt	nt	i[7.66 µM]
Cc1occc1-c1nnc(SCC(=O)c2ccc(F)cc2)o1	?	32µM	i	i	?	i
COc1ccc(C(=O)NCCc2csc(-c3ccc(Cl)cc3)n2)c(OC)c1	nt	nt	i	nt	nt	nt
SMILES	HPGD block	ALDH1A1 block	Lamin A splicing	IMPase inh	PNC assembly inh	Luc counter
CC(=O)c1c(CC(=O)O)[nH]n(-c2nc3ccccc3s2)c1=O	?	i	i	i	i	6.31µM
O=c1c2ccccc2cnn1CCOc1ccccc1	i	i	i	nt	i	8.91µM
Cc1ccc(S(=O)(=O)N(C(=O)c2ccncc2)c2ccc(OC(=O)c3ccncc3)cc2)c(C)c1	28.2µM	i	i	nt	i	i
COc1ccc(CNc2cc(-c3ccccc3CN(C)C)ncn2)c(OC)c1	i	i	i	nt	nt	i
O=C(NCC1CCCO1)c1cnn2c1NC(c1ccccc1)CC2C(F)(F)F (centres undefined)	25.1µM	i	i	i	i	i
O=C(NCc1ccc(-n2cccc2)cc1)c1cccc(F)c1	nt	15.8µM	i[9.22 µM]	nt	nt	i
Cc1ccc([N+](=O)[O-])c(N)c1	i	i	nt	nt	nt	nt
O=C(CCN1CCCC1Cc1ccccc1)c1ccc2c(c1)OCCO2 (centres undefined)	i	0.035µM	?	i	i	i
CCc1cnc2c(c1SCC(=O)Nc1ccc(OC)c(OC)c1)c(=O)n(C)c(=O)n2C	nt	nt	i	nt	nt	nt
O=C(CSc1nnnn1-c1cccc2c1CCCC2)N1CCOCC1	?	7.9µM	?	i	i	i
CCn1c(SCc2ccc(F)cc2)nc2c(c1=O)SCC2	nt	i	nt	nt	nt	i
COc1ccc(N2CCN(C(=O)CSc3ccc([N+](=O)[O-])cc3)CC2)cc1	nt	?	i	nt	nt	i
Cc1cc(C(=O)COC(=O)c2cc(O)c3ccccc3c2O)c(C)n1CC1CCCO1 (centres undefined)	nt	28µM	nt	nt	nt	i
Cc1cccc(NC(=O)CCc2ccccc2)c1	nt	i	nt	nt	nt	nt
O=C(CCl)c1ccc(Cc2ncc(C(F)(F)F)cc2Cl)s1	i	0.708µM	i	i	i	i
Cc1ccc2c(c1)Oc1ccc([N+](=O)[O-])cc1C(=O)N2	nt	i	nt	nt	nt	i
O=C(CNCc1cccs1)Nc1ccc(S(=O)(=O)N2CCCCC2)cc1	nt	?	i[9.22 µM]	nt	nt	i
C[C@H](N)c1nnc(SCc2c(Cl)cccc2Cl)o1	32µM	i	i	i	i	i
CC(NC(=O)Cn1c(-c2cccs2)cc2cc(F)ccc21)c1ccccc1 (centres undefined)	nt	nt	i	nt	nt	nt
Fc1ccccc1/C=C1\CCCC2=C1NC(=S)NC2c1ccccc1F (centres undefined)	nt	0.79µM	?	nt	nt	i
CCCCNc1c([N+](=O)[O-])c(=O)n(C)c2ccccc12	nt	i	i	nt	nt	i
CCN1CCN(c2csc3ccc(C)cc3c2=O)CC1	nt	nt	i	nt	nt	nt
Cc1ccc2c(c1C)NC(=O)CC2c1ccc(Cl)cc1Cl (centres undefined)	nt	nt	nt	i	nt	nt
CC(=O)c1ccc(NC(=O)c2cc(Cl)nc3ccccc23)cc1	nt	i	i	nt	nt	i
CC1CCN(C(=O)c2ccc(N(C)S(C)(=O)=O)cc2)CC1	14µM	i	i	i	?	i
Cc1ccc(NC(=O)C2CCN(S(=O)(=O)c3c(C)noc3C)CC2)c(C)c1	nt	nt	nt	i	nt	nt
O=C(Nc1ccccc1C(=O)O)c1ccc(NC(=O)c2ccc(Br)o2)cc1	18µM	?	i	i	i	i
